Screening results as filed in PubChem BioAssay.
IMPase cell inh: cell-permeable inhibitors of inositol monophosphatase (IMPase) | P97697 | CHO-M1 cells, IP1 accumulation, HTRF TR-FRET ratio | inhibition (IP1 accumulation), % at 46.1 µM | 120,000 tested, under 10 active; active = well fitted curve in the direction sought with a large enough effect in the signal ratio, not every such curve was filed as active; inconclusive = small, poorly fitted or top-dose-only effect, or a change in a side signal; inactive = no such curve, though single readings can be large or run the other way; the % refers to the signal ratio;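 note: cells stimulated with carbachol in lithium chloride buffer; plate controls were DMSO basal wells for no effect and reference inhibitor wells for full effect; higher means more IMPase inhibition seen as more IP1 and lower FRET ratio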
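The IP-One HTRF competitive assay in carbachol-stimulated CHO-M1 cells quantifies cellular IP1. Compounds spanned up to 46 uM final, and activity is expressed as AC50 from concentration-response fits of the ratio and donor data.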
15-hLO-2 inh: inhibitors of human 15-lipoxygenase 2 (ALOX15B) | O15296 | purified 15hLO-2, xylenol orange hydroperoxide absorbance | Potency, µM (series often up to 57.1 µM), for inactives: at the highest dose activity change, negative = inhibition, most hits filed as inhibitors | hit rate 0.56% among 110,000 | AID 881; note: potency is the fitted concentration of half-maximal effect; nearly all actives have a fitted effect of over 60% in size
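Read-out: hydroperoxide product oxidises ferrous iron, measured as xylenol orange complex via the 573-to-405 nm absorbance ratio after 30 min. Reaction: 50 nM enzyme, 15 min compound preincubation, 45 uM arachidonic acid, 90 min RT, Hepes pH 7.5 with Triton X-100.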
IMPase Li inh: membrane-permeable IMPase blocker, potentiated with lithium; AID 1457; hit rate 0.35% among 210,000; CHO-M1 cells, IP1 TR-FRET (IP-One), carbachol + lithium; Potency, µM (top dose mostly 59.4 µM), inactives show at the top dose activity, negative = IMPase inhibition, usual class: inhibitors;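 note: IP1 builds up when IMPase is blocked and the TR-FRET signal falls; potency is the fitted concentration of half-maximal effect; plate controls were basal vehicle for no effect and high inhibitor control for full effect; nearly all actives have a fitted effect of over 50% in size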
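Lithium-sensitised IP1 accumulation assay; M1-expressing CHO cells treated 30 min at 37C with compound. Competitive antibody detection by time-resolved FRET followed a 10 min room-temperature lysis step.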
12-hLO inh: inhibitors of human 12-lipoxygenase (ALOX12). P18054. purified 12-hLO, xylenol orange hydroperoxide absorbance. Potency, µM (titrated, usually from 57.1 µM), for inactives: at the highest dose activity change, negative = inhibition, usual class: inhibitors. hit rate 0.12% among 150,000. AID 1452; note: potency is the fitted concentration of half-maximal effect; nearly all actives have a fitted effect of over 55% in size
Target sequence (P18054 whole entry, looked up): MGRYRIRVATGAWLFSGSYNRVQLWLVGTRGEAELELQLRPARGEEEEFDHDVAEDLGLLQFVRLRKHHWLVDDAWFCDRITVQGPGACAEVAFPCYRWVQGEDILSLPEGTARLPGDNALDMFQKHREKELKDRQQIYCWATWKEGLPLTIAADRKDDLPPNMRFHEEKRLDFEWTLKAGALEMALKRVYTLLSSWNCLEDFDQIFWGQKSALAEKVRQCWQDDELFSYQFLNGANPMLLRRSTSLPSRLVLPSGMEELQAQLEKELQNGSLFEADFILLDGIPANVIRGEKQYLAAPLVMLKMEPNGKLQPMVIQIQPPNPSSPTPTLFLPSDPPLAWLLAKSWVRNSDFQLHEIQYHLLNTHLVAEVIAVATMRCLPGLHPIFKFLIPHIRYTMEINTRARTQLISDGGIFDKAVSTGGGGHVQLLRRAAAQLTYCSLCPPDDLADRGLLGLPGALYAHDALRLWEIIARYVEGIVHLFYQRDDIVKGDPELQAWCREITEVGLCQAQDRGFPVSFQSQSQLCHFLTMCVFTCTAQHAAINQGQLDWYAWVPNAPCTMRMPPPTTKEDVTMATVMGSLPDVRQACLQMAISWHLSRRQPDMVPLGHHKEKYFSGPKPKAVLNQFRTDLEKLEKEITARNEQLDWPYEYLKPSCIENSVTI
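Hydroperoxide output read as Fe(III)-xylenol orange absorbance, 573-to-405 nm ratio, after 30 min reaction with 40 uM arachidonic acid. Enzyme: 150 nM purified human 12hLO, 15 min compound preincubation; 25 mM Hepes pH 7.0, room temperature.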
The depositor's hits bear a star; ? = inconclusive; . = not tested or not shown; [ ] = remark or other dose. In the library only some 0.57% were active in any assay of this set; here they are far more common. Unless noted, calls come from the whole dose curve; as a rule, active = well fitted curve in the direction sought with a large enough effect; inconclusive = small, poorly fitted or top-dose-only effect, or another doubt; inactive = no such curve, though single readings can be large; an effect the other way counts as inactive or inconclusive. Unless noted, % is set by controls: 0 for no effect and ±100 for the full control effect.

SMILES	IMPase cell inh	15-hLO-2 inh	IMPase Li inh	12-hLO inh
Cc1n[nH]c(=S)c2nn(-c3ccccc3)c(C)c12	?	-4.0%	14.1µM*	3.7%
Nc1c(S(=O)(=O)O)cc(S(=O)(=O)O)c2ccc(N=Nc3ccccc3)c(O)c12	.	-1.7%[11.4 µM]	13.7%	-2.8%[11.4 µM]
CCOc1cc(/C=N/NC(=O)c2cc(-c3cccc(OC)c3)n[nH]2)ccc1O	.	.	.	-8.2%
O=C(O)c1cc(S(=O)(=O)Nc2cccc(F)c2)ccc1Cl	.	.	.	-4.4%
COC(=O)c1ccc(C(=O)OC)c(NC(=O)COC(=O)c2ccccc2OC)c1	.	.	11.2µM*	-1.2%
c1ccc(Cn2nc(-c3ccccc3)nc2-c2ccccc2)cc1	.	.	17.2%	-3.5%
CC(C)(C)C(=O)NC(=S)NCCc1ccccc1	8.7	12.6µM*	33.8%[38.3 µM]	12.6µM*
O=C(c1ccc2c(c1)[nH]c(=S)n1c3ccccc3nc21)N1CCN(c2ncccn2)CC1	-18.4	?	7.08µM*	6.0%
Cc1n[nH]c(=S)c2nn(-c3cccc(Cl)c3)c(C)c12	-14.6	-15.6%	?	0.9%
COc1cccc(C2CC(=O)N3CN(c4ccccc4F)CSC3=C2C#N)c1 (stereo unspecified)	-3.9	?	-7.2%[38.3 µM]	-18.3%
O=C(C1=C(O)C(=O)N(CCCN2CCOCC2)C1c1ccccn1)c1cc2ccccc2o1 (stereo unspecified)	?	-11.9%	11.2µM*	0.0%
O=C(c1ccc(Cl)c(Cl)c1)c1cc(-c2ccccn2)c(N2CCOCC2)s1	-18.7	-9.9%	10µM*	-10.2%
C#Cc1cccc(Nc2ncnc3cc(OC)c(OC)cc23)c1	.	.	4.3%	.
CCCCc1nc2c(c3c1C[C@H](C)OC3)CN(S(=O)(=O)c1ccc(Cl)c3nonc13)CC2	.	.	5.5%	-3.3%[11.4 µM]
N#Cc1cc2c(OCC(O)CN3CCN(C(c4ccccc4)c4ccccc4)CC3)cccc2[nH]1 (stereo unspecified)	.	.	37.5%	.
COc1cc(OC)cc(C(=O)NC(=S)NCCc2ccccc2)c1	9.7	7.94µM*	30.1%[38.3 µM]	3.98µM*
COC(=O)c1cc2c(C)cc3ccc(C)cn3c-2c1C(=O)OC	-26.2	-5.2%	10µM*	-6.8%
CN(C)CCNC(=O)c1cc2c(s1)-c1ccccc1OC2	-19.2	38.7%	8.91µM*	2.7%
COc1ccc(-c2nnc3ccc(SCC(=O)NCC4CCCO4)nn23)cc1 (stereo unspecified)	1.1[1.84 µM]	8.2%[11.4 µM]	31.8%[38.3 µM]	0.1%
OC[C@@H]1O[C@@H](n2cnc3cncnc32)[C@@H](O)[C@H]1O	-7.4	7.9%	.	3.0%
S=C(NCCc1ccccc1)NCCc1ccccc1	.	.	0.1%	-16.1%
O=C(NCCN1CCN(c2ccccc2)CC1)c1ccc2c(c1)[nH]c(=S)n1c3ccccc3nc21	.	.	10µM*	.
COc1cc(C2C(C(C)=O)=C(O)C(=O)N2CCN(C)C)ccc1O (stereo unspecified)	2.2	8.7%	3.9%[38.3 µM]	-5.7%
N#Cc1sc2nc(-c3cccs3)cc(-c3ccc(Cl)cc3)c2c1N	?	-8.0%	10µM*	-18.4%
CCN1CCN(C(=O)N[C@H](C(=O)N[C@@H]2C(=O)N3C(C(=O)O)=C(CSc4nnnn4C)CS[C@@H]23)c2ccc(O)cc2)C(=O)C1=O	-1.7[20.6 µM]	4.5%[25.6 µM]	3.4%	-2.8%[25.6 µM]
SMILES	IMPase cell inh	15-hLO-2 inh	IMPase Li inh	12-hLO inh
Nc1ccc(N2CCN(c3ccc(F)cc3)CC2)cc1	.	.	4.1%	.
CCN(CC)C(=O)c1sc2nc(-c3cccs3)cc(-c3ccc(Cl)cc3)c2c1N	?	?	?	-0.6%
O=C1OC(O)C(C(Cl)Cl)=C1Cl (stereo unspecified)	.	-11.4%	2.3%	0.2%
CN=c1nc(-c2ccccc2)n(-c2ccccc2)s1	13.5	1µM*	25.1%	?
COc1cccc2c1[C@@H]1CN(CCCCn3c(=O)[nH]c4c(sc5ncc(-c6ccccc6)nc54)c3=O)C[C@H]1CO2	6.2	45.2%	.	9.3%
CCc1ccc2c(c1)N(C[C@H](C)CN(C)C)c1ccccc1S2	.	4.5%[11.4 µM]	34.1%	3.3%[11.4 µM]
